Several values for one entry are separate records, joined by “and”; a condition that tells them apart may be missing. Equal values may be shown once. The panel holds about 83,000 compounds, 20% with a hit somewhere; the sample as a whole holds those more often.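 The endpoint reported here, percent growth, reads 100 for growth as untreated, 0 for no net growth and -100 for all cells dead.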 Activity calls are given as the source filed them. How the source made its calls: active means growth percent below 10; inactive means the rest.
Experiments:
Assay in all cases: NCI-60 one-dose screen, 48 h (100 = growth as untreated, 0 = no growth, -100 = all killed)
Conditions in all cases: 10 µM unless noted
HCT-15 colon = test system: HCT-15 colon
HT29 colon = test system: HT29 colon
SNB-75 CNS = test system: SNB-75 CNS
SNB-19 CNS = test system: SNB-19 CNS
U251 CNS = test system: U251 CNS
PC-3 prostate = test system: PC-3 prostate
SK-MEL-5 melanoma = test system: SK-MEL-5 melanoma
UACC-62 melanoma = test system: UACC-62 melanoma
LOX IMVI melanoma = test system: LOX IMVI melanoma
SK-MEL-2 melanoma = test system: SK-MEL-2 melanoma
EKVX NSCLC = test system: EKVX NSCLC
UO-31 renal = test system: UO-31 renal
TK-10 renal = test system: TK-10 renal
ACHN renal = test system: ACHN renal
CAKI-1 renal = test system: CAKI-1 renal
A498 renal = test system: A498 renal
CCRF-CEM leukemia = test system: CCRF-CEM leukemia
MOLT-4 leukemia = test system: MOLT-4 leukemia
SK-MEL-28 melanoma = test system: SK-MEL-28 melanoma
SN12C renal = test system: SN12C renal

Measured: growth

CC(C)CNC(=O)c1ccccc1C(=O)NC1(C(=O)NCC(C)C)CCCC1
inactive: HCT-15 colon 103% and 106% | HT29 colon 105% and 104% | SNB-75 CNS 87.9% and 94.6% | SNB-19 CNS 105% and 108% | U251 CNS 109% and 105% | PC-3 prostate 97.9% and 96.3% | SK-MEL-5 melanoma 106% and 115% | UACC-62 melanoma 103% and 107% | LOX IMVI melanoma 90.4% and 101% | SK-MEL-2 melanoma 103% and 100% | EKVX NSCLC 96.7% and 109% | UO-31 renal 83.5% and 86.1% | TK-10 renal 111% and 114% | ACHN renal 102% and 104% | CAKI-1 renal 90.6% and 98% | A498 renal 84.2% and 123% | CCRF-CEM leukemia 88.4% and 104% | MOLT-4 leukemia 102% and 88.6%

CC[N+](CC)(CC(=O)Nc1c(C)cccc1C)Cc1ccccc1
inactive: HCT-15 colon 88.6% and 104% | HT29 colon 101% and 102% | SNB-75 CNS 84.9% and 101% | U251 CNS 75.6% and 97.9% | PC-3 prostate 84.3% and 97.2% | SK-MEL-5 melanoma 85.7% and 98.7% | UACC-62 melanoma 81.6% and 93.2% | LOX IMVI melanoma 79% and 98.3% | SK-MEL-28 melanoma 99.7% and 103% | SK-MEL-2 melanoma 107% and 119% | EKVX NSCLC 106% and 100% | SN12C renal 85.9% and 100% | UO-31 renal 92.6% and 71.6% | TK-10 renal 144% and 90.9% | ACHN renal 98.5% and 101% | CAKI-1 renal 108% and 91.9% | A498 renal 106% and 107% | MOLT-4 leukemia 99.8% and 98.6%
active: CCRF-CEM leukemia 2.65%

CN(C)CCCNC1=C(Cl)C(=O)c2ccccc2C1=O
30.2% (inactive) and -44.6% (active): EKVX NSCLC
active: HCT-15 colon -62.2% and -49.3% | HT29 colon -26% and -31.7% | U251 CNS -63% and -94.2% | SK-MEL-5 melanoma -94.2% and -100% | LOX IMVI melanoma -43.5%
87.6% (inactive) and -34.4% (active): SK-MEL-2 melanoma
28.6% (inactive) and -13.8% (active): UACC-62 melanoma
inactive: SNB-75 CNS 64.1% and 47.8% | PC-3 prostate 56.8% and 53.6% | SK-MEL-28 melanoma 83.2% and 83.7% | UO-31 renal 73.8% and 47.6% | TK-10 renal 120% and 116% | ACHN renal 92.7% and 92.5% | CAKI-1 renal 91.3% and 104% | A498 renal 103% and 85.4% | CCRF-CEM leukemia 80% and 81.3%
67.1% (inactive) and -98.3% (active): SN12C renal

c1ccc2c(CC3=NCCN3)cccc2c1
inactive: HCT-15 colon 104% and 106% | HT29 colon 103% and 96.3% | SNB-75 CNS 92.9% and 105% | U251 CNS 94.6% and 100% | PC-3 prostate 103% and 96.2% | SK-MEL-5 melanoma 92.7% and 108% | UACC-62 melanoma 108% and 106% | LOX IMVI melanoma 91.9% and 99.4% | SK-MEL-28 melanoma 109% and 107% | SK-MEL-2 melanoma 132% and 110% | EKVX NSCLC 113% and 102% | SN12C renal 103% and 107% | UO-31 renal 97.6% and 98.7% | TK-10 renal 114% and 108% | ACHN renal 102% and 116% | CAKI-1 renal 92.9% | A498 renal 90.3% and 81.4% | CCRF-CEM leukemia 99.8% | MOLT-4 leukemia 113% and 108%

Nc1ccc2[nH]c(-c3ccccc3)cc(=O)c2c1
inactive: HCT-15 colon 73.7% | HT29 colon 78.7% | SNB-75 CNS 82.4% | SNB-19 CNS 88.7% | U251 CNS 72.9% | PC-3 prostate 74.1% | SK-MEL-5 melanoma 58.2% | UACC-62 melanoma 77.6% | SK-MEL-2 melanoma 78.8% | EKVX NSCLC 96.1% | SN12C renal 98.2% | UO-31 renal 89.9% | TK-10 renal 123% | ACHN renal 102% | CAKI-1 renal 72.2% | A498 renal 84.2% | CCRF-CEM leukemia 67.9% | MOLT-4 leukemia 63.8%

CC(C)(C)c1ccc(O)c(CNC2CCCCC2)c1
inactive: HCT-15 colon 108% and 84.5% | HT29 colon 79.1% and 95.2% | SNB-75 CNS 86% and 82.8% | U251 CNS 97.6% and 88% | PC-3 prostate 82.5% and 83.8% | SK-MEL-5 melanoma 92.6% and 79.2% | UACC-62 melanoma 96.6% and 79.7% | LOX IMVI melanoma 86.2% and 97.6% | SK-MEL-28 melanoma 105% and 98.3% | SK-MEL-2 melanoma 94.6% | EKVX NSCLC 108% | SN12C renal 102% and 91.4% | UO-31 renal 65.7% and 78.9% | TK-10 renal 92.4% | ACHN renal 116% and 91.3% | CAKI-1 renal 111% and 97.5% | A498 renal 110% and 91.8% | CCRF-CEM leukemia 91.8% and 86.6% | MOLT-4 leukemia 98.1% and 81.2%

Cc1cc(O)c2c(c1)C(=O)c1cc(O)cc(O)c1C2=O
inactive: HCT-15 colon 98.9% and 92.2% | HT29 colon 105% and 99.6% | SNB-75 CNS 88% and 86.7% | U251 CNS 92.1% and 88.1% | PC-3 prostate 67% and 77.9% | SK-MEL-5 melanoma 48.9% and 59.9% | UACC-62 melanoma 60.7% and 83.6% | LOX IMVI melanoma 84.6% and 86.5% | SK-MEL-28 melanoma 87.7% | SK-MEL-2 melanoma 94.9% and 85.1% | EKVX NSCLC 68% and 77.3% | SN12C renal 86.1% and 91.1% | UO-31 renal 76.6% and 71.2% | TK-10 renal 104% and 95.4% | ACHN renal 87.8% and 88.8% | A498 renal 82.7% and 75.8% | CCRF-CEM leukemia 82.5% and 80% | MOLT-4 leukemia 101% and 85.9%

O[C@H](c1cc(C(F)(F)F)nc2c(C(F)(F)F)cccc12)[C@@H]1CCCCN1
inactive: HCT-15 colon 70.8% and 82.5% | HT29 colon 47.5% | SNB-75 CNS 29.7% and 46.3% | U251 CNS 42.6% and 45.9% | PC-3 prostate 42.7% and 45% | SK-MEL-5 melanoma 84.9% and 74.2% | UACC-62 melanoma 70.5% and 67.8% | SK-MEL-28 melanoma 94.4% and 88.8% | SK-MEL-2 melanoma 73.6% and 52.5% | EKVX NSCLC 65.5% and 82.8% | SN12C renal 65.9% and 55.1% | UO-31 renal 50.5% and 31.7% | TK-10 renal 56.9% and 63.8% | ACHN renal 40.1% and 45.8% | CAKI-1 renal 72.7% and 50.9% | A498 renal 67% and 52% | CCRF-CEM leukemia 76.5% and 71.6% | MOLT-4 leukemia 32.7%
11.6% (inactive) and 7.96% (active): LOX IMVI melanoma

O=Nc1ccc(O)cc1
inactive: HCT-15 colon 89.3% and 92.3% | HT29 colon 97.4% and 97.5% | SNB-75 CNS 95.6% | U251 CNS 101% and 94.2% | PC-3 prostate 85.1% and 90% | SK-MEL-5 melanoma 98% and 109% | UACC-62 melanoma 90.2% and 93.4% | LOX IMVI melanoma 90.8% and 82.3% | SK-MEL-28 melanoma 113% | SK-MEL-2 melanoma 96.7% and 109% | EKVX NSCLC 91.6% and 105% | SN12C renal 96.1% and 97.3% | UO-31 renal 90.7% and 62.9% | TK-10 renal 107% and 105% | ACHN renal 81.3% and 75% | CAKI-1 renal 97.9% | A498 renal 122% and 130% | CCRF-CEM leukemia 75.4% and 56.1% | MOLT-4 leukemia 82.5% and 89.2%

CCOC(=O)c1sc(N)nc1-c1ccccc1
inactive: HCT-15 colon 97.3% | HT29 colon 96.8% | SNB-75 CNS 94.7% | SNB-19 CNS 109% | U251 CNS 98.8% | PC-3 prostate 98% | SK-MEL-5 melanoma 100% | UACC-62 melanoma 112% | LOX IMVI melanoma 95.5% | SK-MEL-2 melanoma 95.9% | SN12C renal 104% | UO-31 renal 85.4% | TK-10 renal 99% | ACHN renal 93.7% | CAKI-1 renal 103% | A498 renal 94.5% | CCRF-CEM leukemia 97.7% | MOLT-4 leukemia 96.1%

Reference: PubChem BioAssay (NCI)
